Measured values as given in PubChem BioAssay.
The source made the active and inactive calls.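 How the source made its calls, unless noted: active means thallium flux through the channel raised or lowered by more than 3 SD from vehicle-only wells, actives on both sides; inactive means the rest.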

Legend:
[1] = liver-stage malaria parasite growth inhibition, primary screen, cell-based, HepG2, luciferase luminescence, HepG2 viability (AID 624349; in the data active means parasite load remaining mostly below about 12%, no sharp cut-off; inactive means mostly above about 10%;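 further: 100% = mean of DMSO negative control wells on the same plate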); conditions: P. berghei liver stage in HepG2, luciferase luminescence, concentration not given here; parasite load remaining: stronger effect = lower value; viability: measured here: HepG2 viability without parasites
[2] = Cy5 fluorescence interference with SSB-bound oligo, artefact control for HCV NS3 helicase inhibitor project, biochemical, NIH Clinical Collection, E. coli SSB (AID 743268; call rule not given here)
[3] = tested on: Hepatitis C virus NS3 helicase; test: HCV NS3 helicase inhibitors, primary screen, biochemical, fluorescence polarization, NIH Clinical Collection (AID 743270; call rule not given here); conditions: NS3 helicase binding to Cy5-dT15 DNA, stronger effect = higher value, concentration not given here
[4] = biological target: Single-stranded DNA-binding protein (Escherichia coli (strain K12)) (UniProt P0AGE0); test: E. coli SSB displacement from DNA, counter-screen for HCV NS3 helicase inhibitor project, biochemical, fluorescence polarization, NIH Clinical Collection (AID 743271; in the data active means inhibition above about 28%); conditions: stronger effect = higher value, concentration not given here
[5] = fluorescence interference in NS3h assay format, artefact control for HCV NS3 helicase inhibitor project, biochemical, NIH Clinical Collection (AID 743272; call rule not given here;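 further: HCV NS3 helicase with a Cy5 labelled single stranded DNA probe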); conditions: fluorescence interference counterscreen, stronger effect = lower value
[6] = sensitizers of A549 cells to miR-34 induction, primary screen, imaging, A549 dox-inducible miR-34, nuclei and caspase counts (AID 1347080;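 active means compounds whose cell count with miR-34 switched on is under 0.7 times the count with it off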); conditions: A549 miR-34 inducible, Hoechst nuclei count, 48 h
[7] = viability rescue of complex I mutant cybrids, primary screen, cell-based, galactose medium, ATP luminescence (AID 1645843;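 active means z-score of at least 1.8 in each of two replicates, scored against plate mean and spread of sample wells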;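 further: positive z means more ATP and so rescue of galactose-driven cybrid death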); conditions: complex I mutant cybrid cells, 72 h, stronger effect = higher value
F380Y = test: modulators of BK channel variants, profiling panel, selectivity assay, cell-based, U2OS BacMam, thallium flux, beta subunits (AID 1259406); conditions: at 30 µM;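 further: initial slope of Thallos dye fluorescence rise after thallium is added; log ratio against the mean of 0.3% DMSO vehicle wells on the same plate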
F380Y/beta1 = test: as above; conditions: at 30 µM
F380Y/beta2Delta = test: as above; conditions: at 30 µM
F380Y/beta4 = test: as above; conditions: at 30 µM
[8] = biological target: Calcium-activated potassium channel subunit alpha-1 (Homo sapiens) + Leucine-rich repeat-containing protein 26 (Homo sapiens) (UniProt Q12791+Q2I0M4); test: as above; conditions: F380Y/Slo1WT/gamma1, at 30 µM
Calcium-activated potassium channel subunit alpha-1 (Homo sapiens) + Leucine-rich repeat-containing protein 26 (Homo sapiens), sequence (Q2I0M4 whole entry, looked up, one chain of several): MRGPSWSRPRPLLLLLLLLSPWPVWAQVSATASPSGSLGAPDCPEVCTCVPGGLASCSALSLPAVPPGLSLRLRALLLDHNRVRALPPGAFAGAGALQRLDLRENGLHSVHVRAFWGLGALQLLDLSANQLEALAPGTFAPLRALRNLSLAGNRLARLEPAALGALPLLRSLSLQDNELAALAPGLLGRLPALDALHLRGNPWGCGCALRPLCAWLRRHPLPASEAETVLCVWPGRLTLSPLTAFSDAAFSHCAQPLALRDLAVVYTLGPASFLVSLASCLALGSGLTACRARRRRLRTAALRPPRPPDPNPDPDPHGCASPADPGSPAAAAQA

R275C = test: as above; conditions: at 30 µM
R275C/beta1 = test: as above; conditions: at 30 µM
R275C/beta2Delta = test: as above; conditions: at 30 µM
R275C/beta4 = test: as above; conditions: at 30 µM
R275C/Slo1WT/beta2 = test: as above; conditions: at 30 µM
[9] = tested on: Neuropilin-2 / VEGF-C interaction (human); test: inhibitors of NRP2–VEGF-C binding, biochemical, microplate binding format, z-score (AID 743281; call rule not given here); conditions: microplate NRP2/VEGF-C binding assay; stronger effect = lower value
[10] = modulation of C. elegans fzo-1 (AID 1259413; call rule not given here;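 further: fzo-1 mutant C. elegans worms in liquid wells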); conditions: C. elegans fzo-1 modulator screen, mean read-out; stronger effect = higher value

CN1CCN2c3ncccc3Cc3ccccc3[C@@H]2C1
inactive: parasite load remaining [1] 60.5% | fluorescence ratio [2] 1 | inhibition [3] -1.36% | inhibition [4] 4.1% | fluorescence ratio [5] 1.01 | fold change ([6]; stronger effect = lower value, cell number ratio, induced over uninduced) 1.01 | z-score [7] 0.765 | log fold change Tl+ flux (F380Y) 0.081 | log fold change Tl+ flux (F380Y/beta1) 0.0391 | log fold change Tl+ flux (F380Y/beta2Delta) 0.0643 | log fold change Tl+ flux (F380Y/beta4) 0.0496 | log fold change Tl+ flux [8] -0.00307 | log fold change Tl+ flux (R275C) 0.0138 | log fold change Tl+ flux (R275C/beta1) 0.0202 | log fold change Tl+ flux (R275C/beta2Delta) 0.0645 | log fold change Tl+ flux (R275C/beta4) 0.023 | log fold change Tl+ flux (R275C/Slo1WT/beta2) -0.0289
95.7%: viability [1]
10600: cell count ([6]; measured here: total cells with miR-34 induction, stronger effect = lower value)
3.94: fold change ([6]; measured here: relative caspase fold change +Dox/-Dox)
10500: cell count ([6]; measured here: total cells without miR-34 induction)

C=CC1=C(C(=O)O)N2C(=O)[C@@H](NC(=O)C(=NO)c3csc(N)n3)[C@H]2SC1
active: inhibition [4] 96.5%
69.3%: viability [1]
inactive: parasite load remaining [1] 50% | fluorescence ratio [2] 1 | inhibition [3] 11.1% | fluorescence ratio [5] 0.91 | log fold change Tl+ flux (F380Y) 0.0518 | log fold change Tl+ flux (F380Y/beta1) 0.00826 | log fold change Tl+ flux (F380Y/beta2Delta) 0.0258 | log fold change Tl+ flux (F380Y/beta4) 0.0162 | log fold change Tl+ flux [8] -0.00804 | log fold change Tl+ flux (R275C) -0.0491 | log fold change Tl+ flux (R275C/beta1) 0.0161 | log fold change Tl+ flux (R275C/beta2Delta) 0.037 | log fold change Tl+ flux (R275C/beta4) 0.0002 | log fold change Tl+ flux (R275C/Slo1WT/beta2) 0.0335

CO[C@H]1O[C@@H]2O[C@@]3(C)CC[C@H]4[C@H](C)CC[C@@H]([C@H]1C)[C@@]24OO3
active: log fold change Tl+ flux (F380Y/beta2Delta) -0.0746
66.6%: viability [1]
inactive: parasite load remaining [1] 32% | fluorescence ratio [2] 1.02 | inhibition [3] -1.97% | inhibition [4] -3.54% | fluorescence ratio [5] 1 | z-score [9] -0.742 | mean signal [10] 291 | log fold change Tl+ flux (F380Y) -0.0298 | log fold change Tl+ flux [8] -0.00699 | log fold change Tl+ flux (R275C) 0.0256 | log fold change Tl+ flux (R275C/beta1) -0.0131 | log fold change Tl+ flux (R275C/beta2Delta) -0.00466

CC(C)CC(NC(=O)C(COC(C)(C)C)NC(=O)C(Cc1ccc(O)cc1)NC(=O)C(CO)NC(=O)C(Cc1c[nH]c2ccccc12)NC(=O)C(Cc1cnc[nH]1)NC(=O)C1CCC(=O)N1)C(=O)N[C@@H](CCCN=C(N)N)C(=O)N1CCCC1C(=O)NNC(N)=O (stereo partly drawn)
inactive: parasite load remaining [1] 82.9% | fluorescence ratio [2] 0.89 | inhibition [3] -0.22% | inhibition [4] 7.48% | fluorescence ratio [5] 0.87 | z-score [9] -0.441 | log fold change Tl+ flux (F380Y) -0.0277 | log fold change Tl+ flux (F380Y/beta1) 0.02 | log fold change Tl+ flux (F380Y/beta2Delta) -0.0184 | log fold change Tl+ flux (F380Y/beta4) 0.00509 | log fold change Tl+ flux [8] -0.0112 | log fold change Tl+ flux (R275C) -0.0448 | log fold change Tl+ flux (R275C/beta1) 0.00576 | log fold change Tl+ flux (R275C/beta2Delta) -0.00625 | log fold change Tl+ flux (R275C/beta4) -0.0787
90.6%: viability [1]
active: log fold change Tl+ flux (R275C/Slo1WT/beta2) 0.0919
